# This is part of a sample that, as a whole, favours compounds with a hit. Of some 79,000 tested, about 15% had one in any assay. A number with no mark means an inactive call. Active and inactive are the calls of the source. Cut-off read from the data, not from the text of the source: active = growth inhibition above about 70%; inactive = the rest.
# Experiments:
# [1] = NCI Yeast Anticancer Drug Screen. Data for the rad50 strain (AID 155);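 note: 0% = growth of vehicle-only cultures of the same strain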; details: S. cerevisiae rad50 strain growth inhibition; at 50.0 µM; active compounds read high
# Summary of the method: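 Inhibition values express reduced yeast growth in compound-treated cultures relative to vehicle-treated controls.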
# [2] = NCI Yeast Anticancer Drug Screen. Data for the mec2-1 strain (AID 157); details: S. cerevisiae mec2-1 strain, at 50.0 µM, active compounds read high
# Summary of the method: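 Strain: mec2-1 (DNA repair/cell cycle alteration). Compound exposure, then growth measured; inhibition expressed relative to vehicle.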
# [3] = NCI Yeast Anticancer Drug Screen. Data for the sgs1 mgt1 strain (AID 161);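 note: 0% = growth of cultures given vehicle only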; details: S. cerevisiae sgs1 mgt1 strain, at 50.0 µM, active compounds read high
# Summary of the method: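 Test agents were incubated with a DNA-repair-mutant yeast strain. Growth was then read and compared against vehicle-treated controls.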
# [4] = NCI Yeast Anticancer Drug Screen. Data for the cln2 rad14 strain (AID 165);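 note: 0% = growth equal to vehicle treated cultures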; details: S. cerevisiae cln2 rad14 strain, at 50.0 µM, active compounds read high
# Summary of the method: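 Compounds are applied to the cln2 rad14 yeast strain, and growth is then compared with that of vehicle-treated cultures to give inhibition.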
# [5] = NCI Yeast Anticancer Drug Screen. Data for the bub3 strain (AID 167); details: S. cerevisiae bub3 mutant strain, at 50.0 µM, active compounds read high
# Summary of the method: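 Steps: expose the mutant yeast strain to compound; grow alongside vehicle-treated cultures; measure growth; express inhibition against the vehicle cultures.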
# [6] = NCI Yeast Anticancer Drug Screen. Data for the mlh1 rad18 strain (AID 175); details: S. cerevisiae mlh1 rad18 strain growth inhibition; at 50.0 µM; active compounds read high
# Summary of the method: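 Read-out is yeast growth inhibition, calculated against vehicle-only controls. The compound was applied to a strain engineered with DNA damage repair alterations.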
SMILES,growth inhibition [1],growth inhibition [2],growth inhibition [3],growth inhibition [4],growth inhibition [5],growth inhibition [6]
N#Cc1c(C#N)c(-c2ccco2)n(/N=C/c2ccco2)c1N,4.55%,0.6%,-34.5%,-6.75%,-25.8%,-37.4%
CC(C)C(O)C(=O)C(O)C(C)C (stereo not drawn),-13.4%,-8.2%,4.5%,15.7%,3.4%,-10.9%
COC(=O)CCCc1ccccc1N,-5.65%,-8.8%,-18.9%,-35.8%,3.1%,-15.9%
CCN(CC)CCOC(=O)c1ccc(N=NC2Sc3nc4ccccc4n3C2=O)cc1 (stereo not drawn),27.9%,20.2%,15.9%,14.4%,6.8%,27.8%
CCc1nc2ccccc2cc1C,5.5%,-4.55%,3.5%,-19.6%,1.1%,2.6%
CC(C)(C)OC(=O)NN(CC(=O)OCc1ccccc1)N=O,5.35%,-2.15%,2.9%,-42.5%,10.2%,-7.6%
COC(=O)c1cc(=O)c2scc(C)[n+]2[nH]1,-5.4%,-10.8%,18.9%,9.55%,-3.05%,-5.3%
CCOC(=O)C(C=C(C)C)(CC)C(=O)OCC,2.5%,-17%,-5.7%,-4.55%,-17.1%,-21.9%
O=C1OC(c2cccc(Cl)c2)=N/C1=C\c1ccc(O)cc1,15.8%,9.85%,15.6%,8.35%,1.45%,-3.2%
C/C(=N/NC(N)=O)C1=CCCCC1,-7%,7.3%,6.35%,4.1%,0.7%,7.4%
O=C(O)Cc1cc(I)c(Oc2ccc(O)cc2)c(I)c1,-5%,-29.4%,6.05%,15.2%,-9.5%,3.9%
COc1cc(OC)c(C2c3cc4c(cc3OC(N3CCCC3)C2C)OCO4)c(OC)c1 (stereo not drawn),17.1%,-11.8%,2.45%,18%,-5.1%,-1.4%
C=CCOC(=O)CC=C,-8.7%,-3.1%,4.75%,6.7%,-11.4%,5.3%
C/C=C\COC(=O)CC(C)=O,-1.35%,-23.4%,-4.3%,-2.75%,-26.3%,-16.6%
NC(N)=NC(N)=Nc1ccc(N=C(N)N=C(N)N)cc1,3.55%,-12.7%,-6.2%,-0.75%,10.2%,-1.3%
O=C(C[n+]1ccccc1)N/N=C(\Cc1nc2ccc([N+](=O)[O-])cc2[nH]c1=O)C(=O)Nc1cc(Cl)c(Cl)cc1Cl,24.2%,10.1%,2.5%,-27.8%,16.9%,9.35%
Cc1c(-c2ccccc2)c2ccccc2c2ccccc12,-10%,-15.6%,-4.25%,0.1%,2.2%,-14.4%
Nc1ccc(CCCCc2nc(N)nc(N)c2-c2ccc(Cl)c(Cl)c2)cc1,36.5%,77% (active),88.8% (active),9.1%,14.9%,60.5%
O=CNC(NC=O)NC=O,-3.4%,-2.2%,-2.15%,15.2%,-4.3%,0.95%

SMILES,growth inhibition [1],growth inhibition [2],growth inhibition [3],growth inhibition [4],growth inhibition [5],growth inhibition [6]
NC(=O)N1CCCCC1,7.2%,-6.6%,24.4%,7.2%,13.9%,4.65%
Cc1cc([N+](=O)[O-])ccc1NS(=O)(=O)c1ccccc1,24.9%,39.5%,42.9%,15.5%,18.1%,36.6%
Nc1cc(=O)c2n[nH]nc2[nH]1,-29.9%,0.7%,-17.1%,-21.6%,-14.3%,-16.9%
O=C(NCCN1CCCC1)Nc1ccccc1Cl,4.6%,27.2%,-0.8%,-10.1%,34.1%,0.15%
Cc1ccc(CNc2ccccc2)cc1,18.9%,-6.45%,27.3%,8.8%,14.7%,7.55%
CC1=C/C(=N\NC(=O)c2ccc[n+](C)c2)CC(C)(C)C1,18.7%,2.2%,6%,18.4%,-5.4%,12.2%
CCCCC/C(=N\Nc1ccc([N+](=O)[O-])cc1[N+](=O)[O-])c1ccc(-c2ccccc2)cc1,13.9%,6.05%,-6.9%,19.1%,-5.95%,0.6%
CSc1nnc(N(C(C)C)C(C)C)c2nc[nH]c12,9.65%,11.8%,16.1%,47.5%,14.7%,4.2%
COc1nc(NCCO)nc(OC)n1,3.35%,-2.5%,-16.5%,-29.6%,4.65%,-4.85%
CCc1nc2c(cnn2C)c(=O)n1-c1ccccc1,-5%,-6.35%,-1.2%,3.9%,10.6%,7.55%
CC(CCNC(=S)S)CC(C)(C)C.[Zn+2] (stereo not drawn),9.75%,15.1%,-7.55%,-36%,-4.65%,-1%
CCOC(=O)NCS(=O)(=O)N1CCOCC1,25.6%,9.25%,8%,19.6%,3.45%,9.7%
Oc1ccc(O)c(CCCCCc2cc(O)ccc2O)c1,76.3% (active),37.4%,66.5%,34.4%,70.2% (active),97.7% (active)
C=CC(C)(C)NC(C(=O)N1CCC[C@H]1c1nc(-c2nc(C(=O)OCC=C(C)C)c(C)o2)c(C)o1)C(C)C (stereo partly drawn),-4.25%,-10.7%,15.6%,-11.3%,3.05%,-2.85%
CCC(=O)Oc1ccc(CCC(C)=O)cc1OC,4.15%,-7.55%,-16.8%,-26.6%,-2.3%,25.8%
CC(=O)OCC1OC(n2c3c(cc(C#N)c2=S)CCCCCC3)C(OC(C)=O)C(OC(C)=O)C1OC(C)=O (stereo not drawn),22.2%,4.45%,12.1%,-12.8%,-4%,33.4%
COC1CC(NC(C)=O)C(OC(C)=O)C(CN=[N+]=[N-])O1 (stereo not drawn),5.1%,9.3%,8%,-11.4%,-10.2%,6.4%
N=C(N=C(C(Cl)(Cl)Cl)C(Cl)(Cl)Cl)N=C(C(Cl)(Cl)Cl)C(Cl)(Cl)Cl,8.75%,15.3%,11.1%,-8.55%,-24.2%,19.6%
NCCN(Cc1ccccc1)C1CC1,5.4%,-33.6%,9.35%,15.3%,-16.2%,-1.05%

# Source: PubChem BioAssay (NCI)
